PubChem BioAssay (NCI)
Compounds without any hit were thinned out: in the full panel of roughly 79,000, 15% have a hit. No stated cut-off is given here; in the data, active means growth inhibition above about 70%; inactive means the rest.

Columns and labels:
[1] = NCI Yeast Anticancer Drug Screen. Data for the rad50 strain (AID 155);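 further: 0% = growth of vehicle-only cultures of the same strain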; conditions: S. cerevisiae rad50 strain growth inhibition; at 50.0 µM; active compounds read high
Procedure, shortened: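 Growth of the mutant yeast was measured after compound exposure and referenced to vehicle-treated cultures.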

[2] = NCI Yeast Anticancer Drug Screen. Data for the mec2-1 strain (AID 157); conditions: S. cerevisiae mec2-1 strain, at 50.0 µM, active compounds read high
Procedure, shortened: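 Compounds were applied to mec2-1 yeast cells. Their growth was then compared with that of vehicle-treated cultures to give growth inhibition.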

[3] = NCI Yeast Anticancer Drug Screen. Data for the sgs1 mgt1 strain (AID 161);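 further: 0% = growth of cultures given vehicle only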; conditions: S. cerevisiae sgs1 mgt1 strain, at 50.0 µM, active compounds read high
Procedure, shortened: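 Percent growth inhibition was derived by comparing compound-exposed mutant yeast with vehicle-exposed cultures. The strain carries alterations in DNA damage repair.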

[4] = NCI Yeast Anticancer Drug Screen. Data for the cln2 rad14 strain (AID 165);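 further: 0% = growth equal to vehicle treated cultures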; conditions: S. cerevisiae cln2 rad14 strain, at 50.0 µM, active compounds read high
Procedure, shortened: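 Strain: cln2 rad14 yeast, altered in cell cycle control and DNA damage repair. Read-out: growth inhibition vs vehicle.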

[5] = NCI Yeast Anticancer Drug Screen. Data for the bub3 strain (AID 167); conditions: S. cerevisiae bub3 mutant strain, at 50.0 µM, active compounds read high
Procedure, shortened: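 Whole-cell yeast assay. The mutant strain was incubated with compounds, and growth inhibition was determined by comparison with vehicle-treated cells.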

[6] = NCI Yeast Anticancer Drug Screen. Data for the mlh1 rad18 strain (AID 175); conditions: S. cerevisiae mlh1 rad18 strain growth inhibition; at 50.0 µM; active compounds read high
Procedure, shortened: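 A repair-deficient yeast strain is exposed to test compound, and growth is scored relative to vehicle-treated controls.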

Measured: growth inhibition

N#CC(=S)Nc1ccc(Cl)c(Cl)c1
inactive: [1] -4.8% | [2] 27.9% | [3] 22.6% | [4] -36% | [5] -1.95% | [6] 31.8%

Oc1cc2c(c3c(O)c4ccccc4c(O)c13)=NC1CCCCC1N=2 (stereo unspecified)
inactive: [1] 6.25% | [2] 9.6% | [3] 20.6% | [4] 7.6% | [5] 15.3% | [6] 40%

CCC1CCCC1=O (stereo unspecified)
inactive: [1] -8.75% | [2] -10.1% | [3] -9.9% | [4] 8.6% | [5] 10.4% | [6] -8.55%

CCOP(=O)(O)C(c1ccccc1)c1ccccc1
inactive: [1] -2.45% | [2] 7.5% | [3] 3.5% | [4] -10.7% | [5] 5.3% | [6] 6.85%

CCCC(=O)Oc1ccc(CC)cc1
inactive: [1] 25.5% | [2] 15.4% | [3] 8.75% | [4] -20.4% | [5] 14.5% | [6] 20.9%

c1ccc(-c2cc(-c3ccncc3)cc(-c3ccncc3)n2)cc1
inactive: [1] 3.85% | [2] -21% | [3] 9.4% | [4] 18.6% | [5] -1.9% | [6] -85.2%

Nc1nnc(-c2ccccc2O)o1
inactive: [1] 36.3% | [2] 4.25% | [3] 23.7% | [4] 33.1% | [5] 21.4% | [6] 32.2%

CC(=O)c1cccc(OC(=O)c2ccccc2)c1
inactive: [1] 23.5% | [2] 8.3% | [3] 35% | [4] 10.7% | [5] 45.1% | [6] 30.8%

C[C@@]12CCC[C@H]1[C@@H]1CC=C3C[C@@H](S)CC[C@]3(C)[C@H]1CC2
inactive: [1] -6.75% | [2] 4.5% | [3] -3.25% | [4] -31.1% | [5] -6.9% | [6] -13.7%

N#Cc1c[nH]n2ccnc12
inactive: [1] -16.7% | [2] -20.4% | [3] -23.4% | [4] -21.7% | [5] -4.1% | [6] -17.1%

COC1=NO[C@@H]2C=CO[C@H]12
inactive: [1] -8.2% | [2] -13.2% | [3] -5.05% | [4] -18.4% | [5] 8.35% | [6] 9.95%

O=C(O)Cc1cc(=O)[nH]n(-c2ccccc2)c1=O
inactive: [1] 14.2% | [2] 8.6% | [3] -1.3% | [4] 10% | [5] -4.65% | [6] 13.8%

CC(=O)NC1CCCCC1C1CCC([N+](=O)[O-])CC1 (stereo unspecified)
inactive: [1] 12.6% | [2] -1.75% | [3] -12.5% | [4] 12.7% | [5] 6.9% | [6] 6.05%

O=C1C(N=Cc2c(O)ccc3ccccc23)CON1C(c1ccccc1)(c1ccccc1)c1ccccc1 (stereo unspecified)
inactive: [1] 55.5% | [2] 37.5% | [3] 28.9% | [4] 20.1% | [5] 3.55% | [6] 40.5%

C(=C1\CCC/C(=C/c2ccccc2)C1=NNc1ccccc1)/c1ccccc1
inactive: [1] 19.7% | [2] 2.35% | [3] 6.45% | [4] 18.1% | [5] 11% | [6] 24.1%

N#Cc1c(N)nc2c(c(-c3ccc(Cl)cc3)nn2-c2ccccc2)c1C#N
inactive: [1] -2.45% | [2] -17.4% | [3] -34.8% | [4] 11.1% | [5] -23.9% | [6] 6.1%

C[n+]1cccc(C(=O)O)c1-c1ccccc1
inactive: [1] 20.4% | [2] 5.9% | [3] 5.85% | [4] -39.5% | [5] 4.55% | [6] 10.3%

O=C(O)NC(c1ccccc1)C(NC(=O)c1ccccc1)c1ccccc1 (stereo unspecified)
inactive: [1] -0.45% | [2] -4.1% | [3] 5.75% | [4] 7.15% | [5] -7.35% | [6] 31.4%

CCCCCCCCCCCC(=O)CC(=O)c1c(O)cccc1O
inactive: [1] 1.35% | [2] -11.6% | [3] 6.45% | [4] 0.1% | [5] 20.7% | [6] -12.2%

NC1=NC(c2ccccc2)N=C(Nc2ccccc2)N1 (stereo unspecified)
inactive: [1] 37.2% | [2] 1.4% | [3] 16.4% | [4] -15% | [5] 15.2% | [6] 41.6%

O=C(c1ccc(F)cc1)C1CCC1
inactive: [1] 16.3% | [2] -22.7% | [3] 16.6% | [4] 18.1% | [5] 18.6% | [6] 22.1%
